Source: PubChem BioAssay (Tox21)
Several values for one entry are separate records, joined by “and”; a condition that tells them apart may be missing. Equal values may be shown once. Inconclusive results are not listed. More than one record can exist for a structure, and the calls need not agree. Activity calls are given as the source filed them. Unless noted, the call rests on the fitted dose curve; in most records, active means well fitted curve in the direction sought with a large enough effect in the repeat runs; inconclusive means weak or mixed curves; inactive means no such curve, though single readings can be large; an effect the other way counts as inactive or inconclusive.

Experiments:
[1] = qHTS assay to identify small molecule agonists of the NFkB signaling pathway (AID 1159509; active means well fitted curve in the direction sought with a large enough effect in the signal ratio in the repeat runs, not every such curve was filed as active; the % refers to the signal ratio); settings: NFkB-bla ME-180 cells, beta-lactamase FRET ratio, 5 h; series mostly up to 61 µM
In short: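 Beta-lactamase reporter assay run in quantitative high-throughput format on an NF-kB-responsive ME-180 line, with 5 hr compound treatment and a FRET-based blue/green fluorescence readout.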

[2] = qHTS assay to identify small molecule agonists of the NFkB signaling pathway - cell viability counter screen (AID 1159515; calls by dose curve; further: nearly all actives have a fitted effect of over 55% in size); settings: NFkB-bla ME-180 viability, CellTiter-Glo luminescence, 5 h; series mostly up to 61 µM
In short: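 ME-180 NFkB-bla cells, 2,000/well; overnight attach; compound 5 hr, 37 C/5% CO2; LiveBLAzer substrate 1.5 hr RT; then CellTiter-Glo in same wells, 30 min RT, luminescence read.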

[3] = qHTS assay to identify small molecule agonists of the endoplasmic reticulum stress response signaling pathway (AID 1159516; active means well fitted activation curve with a large enough effect in the signal ratio in the repeat runs, not every such curve was filed as active; the % refers to the signal ratio); settings: ESRE-bla HeLa, ER stress beta-lactamase reporter, 5 h; series mostly up to 61 µM
In short: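 HeLa ESRE-bla reporter line; cpd 5 h, 37 C/5% CO2; LiveBLAzer B/G FRET substrate 2 h RT; ex 405, em 460/530 nm.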

[4] = qHTS assay to identify small molecule agonists of the endoplasmic reticulum stress response signaling pathway - cell viability counter screen (AID 1159517; calls by dose curve;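 further: HeLa cells carrying an ER stress response element beta-lactamase reporter; nearly all actives have a fitted effect of over 50% in size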); settings: ESRE-bla HeLa viability, CellTiter-Glo luminescence, 5 h; series mostly up to 61 µM
In short: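 Steps: seed 1,500 ESRE-bla HeLa cells per well; incubate overnight at 37 C, 5% CO2; add compounds in DMSO for 5 hr; run FRET substrate 2 hr RT; add CellTiter-Glo, wait 30 min, read luminescence.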

[5] = qHTS assay to identify small molecule antagonists of the retinoid-related orphan receptor gamma (ROR-gamma) signaling pathway - cell viability counter screen (AID 1159520); settings: Tet-on RORgamma CHO cells viability, ATP luminescence, 16 h; series mostly up to 92.4 µM; further: nearly all actives have a fitted effect of over 50% in size; further: potency means the concentration at half of the fitted maximal effect
In short: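 Tet-on ROR gamma CHO cells were given compounds for 2 hr, then doxycycline hyclate at 1 uM final, and incubated 16 hr at 37 C. Viability was measured as ATP content by CellTiter-Glo luminescence.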

[6] = target: Nuclear receptor ROR-gamma (Homo sapiens) (UniProt P51449); assay: qHTS assay to identify small molecule antagonists of the retinoid-related orphan receptor gamma (ROR-gamma) signaling pathway (AID 1159521; further: nearly all actives have a fitted effect of over 50% in size; further: potency means the concentration at half of the fitted maximal effect); settings: Tet-on RORgamma CHO cells, RORE-luciferase, 16 h; series mostly up to 92.4 µM
In short: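 Decreased RORE-driven luciferase luminescence indicates antagonism. Tet-on RORγ CHO cells received compound, then 1 uM final doxycycline 2 h later; signal read after 16 h incubation.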

[7] = qHTS assay to identify small molecule agonists of the AP-1 signaling pathway - cell viability counter screen (AID 1159525; calls by dose curve; further: nearly all actives have a fitted effect of over 55% in size); settings: ME-180 AP-1-bla cells viability, ATP luminescence, 5 h; series mostly up to 76.8 µM
In short: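 Same-well cytotoxicity counter screen of the Tox21 10K library in ME-180 cells. The readout is ATP-dependent luminescence after 5 h compound treatment. Data are normalised to DMSO and tetra n-octyl ammonium bromide controls.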

[8] = qHTS assay to identify small molecule agonists of the AP-1 signaling pathway (AID 1159526; calls by dose curve); settings: ME-180 (cervical carcinoma) AP-1-bla reporter, beta-lactamase FRET ratio, 5 h; series mostly up to 76.8 µM
[9] = target: Retinoic acid receptor RXR-alpha (Homo sapiens) (UniProt P19793); assay: qHTS assay to identify small molecule agonists of the RXR signaling pathway (AID 1159527; calls by dose curve; further: nearly all actives have a fitted effect of over 35% in size; further: potency means the concentration at half of the fitted maximal effect); settings: HEK293T RXRa-UAS-bla, beta-lactamase ratio, 16 h; series mostly up to 76.8 µM
Retinoic acid receptor RXR-alpha (Homo sapiens), sequence (P19793 whole entry, looked up): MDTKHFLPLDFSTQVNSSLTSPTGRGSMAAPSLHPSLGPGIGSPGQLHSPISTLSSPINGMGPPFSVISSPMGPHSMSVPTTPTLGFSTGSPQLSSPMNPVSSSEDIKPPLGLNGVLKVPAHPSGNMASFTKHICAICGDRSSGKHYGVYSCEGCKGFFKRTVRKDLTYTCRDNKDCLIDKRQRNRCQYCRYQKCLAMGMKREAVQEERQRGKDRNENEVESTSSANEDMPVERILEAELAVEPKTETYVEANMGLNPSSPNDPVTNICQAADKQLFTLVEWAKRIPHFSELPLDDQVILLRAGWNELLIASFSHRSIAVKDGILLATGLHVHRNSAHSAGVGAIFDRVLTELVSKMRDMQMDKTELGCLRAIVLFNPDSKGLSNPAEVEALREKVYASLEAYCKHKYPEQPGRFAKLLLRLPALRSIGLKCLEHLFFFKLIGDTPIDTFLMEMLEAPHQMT
In short: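 16 hr incubation of compound-treated RXR-alpha-UAS-bla HEK 293T cells (2% charcoal-stripped FBS, 37 C) preceded a 2 hr room-temperature LiveBLAzer FRET substrate step and blue/green fluorescence measurement.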

[10] = qHTS assay to identify small molecule agonists of the RXR signaling pathway - cell viability counter screen (AID 1159529); settings: RXR-alpha-bla HEK293T viability, CellTiter-Glo, 16 h; series mostly up to 76.8 µM; further: nearly all actives have a fitted effect of over 50% in size; further: potency means the concentration at half of the fitted maximal effect
In short: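 In this parallel viability measure, GeneBLAzer RXR-alpha HEK 293T cells (2% charcoal-stripped FBS) were given a 5 hr preincubation, treated with compounds 16 hr at 37 C, and read by CellTiter-Glo luminescence.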

[11] = qHTS assay to identify small molecule antagonists of the retinoid acid receptor (RAR) signaling pathway - cell viability counter screen (AID 1159551); settings: C3RL4 cells viability, ATP luminescence (CellTiter-Glo), 6 h; series mostly up to 92.4 µM; further: nearly all actives have a fitted effect of over 35% in size
In short: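 C3RL4 RARE-luciferase line; cpds + retinol 1 uM final, 6 h, 37 C/5% CO2; CellTiter-Glo ATP luminescence, 30 min RT.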

[12] = qHTS assay to identify small molecule antagonists of the retinoic acid receptor (RAR) signaling pathway (AID 1159552; further: nearly all actives have a fitted effect of over 50% in size); settings: C3RL4 RARE luciferase reporter, retinol-stimulated, 6 h; series mostly up to 92.4 µM
In short: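 C3RL4 RARE-luc cells, overnight plating; retinol 1 uM final added right after compound; 6 hr 37 C; luciferase read at 30 min RT.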

[13] = qHTS assay to identify small molecule agonists of the retinoic acid receptor (RAR) signaling pathway (AID 1159553); settings: C3RL4 RARE luciferase reporter, agonist, 6 h; series mostly up to 73.3 µM; further: potency means the concentration at half of the fitted maximal effect
In short: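 RARE-luc C3RL4 cells; overnight attachment 37 C/5% CO2; compound (DMSO) 6 hr; luciferase reagent, 30 min RT; luminescence read-out.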

[14] = qHTS assay to identify small molecule antagonists of the estrogen related receptor (ERR) signaling pathway from Tox21 library - cell viability counter screen (AID 1224834); settings: ERR reporter cells viability, CellTiter-Fluor, 17.5 h; series mostly up to 92.4 µM; further: nearly all actives have a fitted effect of over 30% in size
In short: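 Multiplexed viability counter screen in ERR cells: 17.5 h compound exposure at 37 C, CellTiter-Fluor added, 30 min at 37 C/5% CO2, fluorescence read.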

[15] = qHTS assay to identify small molecule antagonists of the estrogen related receptor (ERR) signaling pathway - cell viability counter screen (AID 1224818); settings: ERR reporter cell line viability counter screen; series mostly up to 46.1 µM
In short: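 Fluorescence from CellTiter-Fluor, read 30 min after reagent addition at 37 C, measured viability of ERR cells exposed to compounds for 17.5 h. Cells had settled 6 h before dosing.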

[16] = qHTS assay to identify small molecule antagonists of the estrogen related receptor (ERR) signaling pathway (AID 1224819); settings: ERR reporter cell line, luciferase inhibition; series mostly up to 92.2 µM
In short: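 Luminescence readout (One-Glo, 30 min, RT) of ERR cell line after 18 h compound exposure at 37 C; cells seeded 2,000/well, pre-incubated 6 h, compounds pinned from DMSO stocks.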

[17] = qHTS assay to identify small molecule agonists of the estrogen related receptor (ERR) signaling pathway (AID 1224820); settings: ERR reporter cell line, luciferase agonist mode; series mostly up to 46.1 µM; further: potency means the concentration at half of the fitted maximal effect
In short: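 Following a 6 h settling period, 2,000 ERR cells per well receive DMSO-dissolved compounds by pin tool and incubate 18 h at 37 C; agonist activity is scored from One-Glo luminescence read 30 min post-addition.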

[18] = tested on: estrogen-related receptor alpha (ERRalpha) with PGC-1alpha coactivator, human; assay: qHTS assay to identify small molecule antagonists of the estrogen related receptor signaling pathway with the pleiotropic PPARgamma coactivator (PGC) (AID 1224821; calls by dose curve); settings: ERR/PGC reporter cell line, luciferase, antagonist mode; series mostly up to 46.1 µM
In short: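 Screening used NTP's PGC/ERR cells, dosed via pin tool with compound in DMSO alongside positive and negative controls. After 18 h at 37 C, One-Glo reagent sat 30 min at room temperature before luminescence detection.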

[19] = qHTS assay to identify small molecule antagonists of the estrogen related receptor signaling pathway with the pleiotropic PPARgamma coactivator (PGC) cell viability counter screen (AID 1224822); settings: ERR/PGC reporter cell line viability counter screen; series mostly up to 46.1 µM
In short: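 Fluorescence read-out of CellTiter-Fluor after 30 min at 37 C; PGC/ERR cells, 2,000 per well, had been exposed to DMSO-dissolved compounds for 17.5 h following a 6 h pre-incubation.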

[20] = qHTS assay to identify small molecule agonists of the estrogen related receptor signaling pathway with the pleiotropic PPARgamma coactivator (PGC) (AID 1224823); settings: ERR/PGC reporter cell line, luciferase agonist mode; series mostly up to 46.1 µM; further: potency means the concentration at half of the fitted maximal effect
In short: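 In this quantitative high-throughput screen, an 18 h, 37 C treatment of PGC/ERR cells with compounds in DMSO preceded a One-Glo luminescence read taken after 30 min at room temperature.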

Measured: Potency

CCOC(=O)/C=C\C(=O)OCC
inactive: [1] | [2] | [3] | [4] | [5] | [6] | [7] | [8] | [9] | [10] | [11] | [12] | [13] | [14]

CCc1ccccc1O
inactive: [1] | [2] | [3] | [4] | [7] | [8] | [10] | [11] | [12] | [13] | [14]
30.5 µM (active) and inactive: [6]
60.8 µM (active) and inactive: [5]
5.47 µM (active) and inactive: [9]

O=[N+]([O-])C(CO)(CO)CO
inactive: [1] | [2] | [3] | [4] | [5] | [6] | [7] | [8] | [9] | [10] | [11] | [12] | [13] | [14]

CCCCNC(N)=O
inactive: [1] | [2] | [3] | [4] | [5] | [6] | [7] | [8] | [9] | [10] | [11] | [12] | [13] | [14]

Oc1ccc(OCc2ccccc2)cc1
inactive: [1] | [2] | [3] | [4] | [5] | [6] | [7] | [8] | [9] | [10] | [11] | [12] | [14]
4.24 µM (active) and inactive: [13]

CC(=O)Nc1ccc(C(=O)O)cc1
inactive: [1] | [2] | [3] | [4] | [5] | [6] | [7] | [8] | [9] | [10] | [11] | [12] | [13] | [14]

O=C(Oc1ccccc1)c1ccc(O)cc1
inactive: [1] | [2] | [3] | [4] | [5] | [6] | [7] | [8] | [9] | [10] | [11] | [12] | [14]
active: [13] 19.4 µM and 30.6 µM

NCc1cccc(CN)c1
inactive: [1] | [2] | [3] | [4] | [5] | [6] | [7] | [8] | [9] | [10] | [11] | [12] | [13] | [14]

CC(=O)CCc1ccccc1
inactive: [1] | [2] | [3] | [4] | [5] | [6] | [7] | [8] | [9] | [10] | [11] | [12] | [13] | [14]

C=C1C2CCC(C2)C1(C)C (stereo not given)
inactive: [1] | [2] | [3] | [4] | [5] | [6] | [7] | [8] | [9] | [10] | [11] | [12] | [13] | [14]

CCCCC/C=C\C/C=C\CCCCCCCC(=O)OC
inactive: [1] | [2] | [3] | [4] | [5] | [6] | [7] | [8] | [9] | [11] | [12] | [13] | [14]
inactive and 34.7 µM (active): [10]

Cc1cc(=O)[nH]c(C(C)C)n1
inactive: [1] | [2] | [3] | [4] | [5] | [6] | [7] | [8] | [9] | [10] | [11] | [12] | [13] | [14]

O=c1c(-c2ccc(O)cc2)coc2cc(O)ccc12
active: [13] 2.41 µM and 12.2 µM | [17] 15.5 µM | [20] 20.3 µM
inactive: [1] | [2] | [3] | [4] | [5] | [6] | [7] | [8] | [9] | [10] | [11] | [12] | [15] | [16] | [18] | [19] | [14]

CCCCOCCO
inactive: [1] | [2] | [3] | [4] | [5] | [6] | [7] | [8] | [9] | [10] | [11] | [12] | [13] | [14]

Oc1c(Cl)cc(Cl)c(Cl)c1Cl
inactive: [1] | [2] | [3] | [4] | [5] | [7] | [8] | [9] | [11] | [12] | [13] | [14]
active: [6] 53.3 µM and 61.1 µM | [10] 15.2 µM and 13.8 µM

O=C1O[C@H](CO)[C@@H](O)[C@H](O)[C@H]1O
inactive: [1] | [2] | [3] | [4] | [5] | [6] | [7] | [8] | [9] | [10] | [11] | [12] | [13] | [14]
